A short description of assay [1]: compound effects on lung adenocarcinoma cell viability – A549, calcein-AM fluorescence, 48 h, basal, profiling panel (AID 1162). Particulars: higher = more signal.
Assay [2] can be described thus: compound effects on differentiated 3T3-L1 adipocyte viability – cell-based, 3T3-L1 adipocytes, calcein-AM fluorescence, 48 h, basal, profiling panel (AID 1163). As to conditions: 3T3-L1 adipocytes viability, higher = more signal.
Assay [3] is described as follows: compound effects on hepatocellular carcinoma cell viability – HepG2, calcein-AM fluorescence, 48 h, basal, profiling panel (AID 1164). As to conditions: higher = more signal.
Assay [4] can be described thus: compound effects on multiple myeloma cell viability – MM1S, calcein-AM fluorescence, 48 h, basal, profiling panel (AID 1165).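 Further: viability of MM1S multiple myeloma cells under basal unstimulated conditions.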 Particulars: higher = more signal.
Assay [5] is described as follows: calcein-AM signal in unstimulated myeloma cells – cell-based, calcein-AM fluorescence, 48 h, PK04 Diversity Set, profiling panel (AID 1166).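 Further: cells grown under basal conditions without added stimulus.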 As to conditions: RPMI8226 myeloma viability, higher = more signal.
A short description of assay [6]: JC-1 mitochondrial signal, unstimulated HepG2 cells – cell-based, JC-1 fluorescence, 24 h, 100 nL compound, profiling panel (AID 1167). As to conditions: HepG2 mitochondrial potential, higher = more signal.
Assay [7] is described as follows: JC-1 mitochondrial signal, unstimulated adipocytes – cell-based, JC-1 fluorescence, 3T3-L1 adipocytes, 24 h, 100 nL compound, profiling panel (AID 1168). Particulars: JC-1 mitochondrial fluorescence, higher = more signal, called active from +8 up or from −8 down.
Assay [8] can be described thus: JC-1 mitochondrial signal, unstimulated myeloma cells – cell-based, JC-1 fluorescence, RPMI8226, 24 h, 100 nL compound, profiling panel (AID 1169). Particulars: JC-1 mitochondrial potential fluorescence, higher = more signal.
Assay [9] is described as follows: JC-1 mitochondrial signal, unstimulated MM1S myeloma – cell-based, JC-1 fluorescence, 24 h, 100 nL compound, profiling panel (AID 1170). As to conditions: MM1S mitochondrial potential, higher = more signal.
Assay [10] in a line: resazurin metabolic signal in A549 cells – cell-based, resazurin fluorescence, 24 h, PK04 Diversity Set, profiling panel (AID 1171). Particulars: A549 viability, higher = more signal, called active from +8 up or from −8 down.

The values below come from PubChem BioAssay.

The source made the active and inactive calls.
Further: test concentration not given here.

With `COc1ccc(C(O)C2C=CC3C(=O)NC(=O)C3N2Nc2ccccn2)cc1` (stereo not given), the z-score in assay [1] was -0.483; in assay [2], -0.0402; in [3], -0.454; in [4] it was -0.632; in [5] it was 0.202; in assay [6] it was -0.69. For the same compound, the z-score is -0.0063 (inactive) in [7], -0.143 in assay [8], 0.0564 in assay [9] and -0.582 (inactive) in [10].
On to `COC(=O)[C@@]1(Cc2ccc(OC)cc2)[C@H]2c3cc(C(=O)N4CCCC4)n(Cc4ccc(OC)c(OC)c4)c3C[C@H]2CN1C(=O)c1ccccc1`, for which the z-score is -0.25 in assay [1]; 0.525 in assay [2]; -1.05 in assay [3]; -0.128 in [4]; -0.808 in assay [5]; 4 in assay [6]. For the same compound, the z-score in assay [7] is 0.0331 (inactive); in assay [8], -0.16; in assay [9], -0.602; in assay [10], 1.21 (inactive).
Take `[N-]=[N+]=Nc1ccccc1[C@H]1OC(c2ccc(OCCCO)cc2)=N[C@@]1(Cc1ccccc1)C(=O)O`: the z-score in [1] was 1.98; in assay [2] it was 0.276; in assay [3], 0.73; in [4] it was -0.0876; in assay [5], -0.532; in [6] it was -0.107. Moreover, the z-score in assay [7] is 0.222 (inactive); in assay [8], -0.0546; in assay [9] it was -1.2; in assay [10] it was -0.724 (inactive).
On to `CC(C)(C)C(=O)N[C@@H](c1ccc(Cl)cc1)[C@]1(C)C[C@H]1C1CCCCC1`, for which the z-score in assay [1] was -1.07; in [2], 0.459; in assay [3], -0.492; in [4], -1.22; in assay [5] it was -1.43; in [6], 4.37. Besides, the z-score in assay [7] is -0.594 (inactive); in [8], -0.533; in [9] it was 0.162; in [10], -0.466 (inactive).
Take `CC1CC/C=C\[C@H]2OC34C=CCN(C(C)(C)C)C(=O)[C@H]3N(CCCCCCO)C(=O)[C@@H]4C2C(=O)O1` (stereo not given in full): the z-score was 0.406 in [1]; 0.305 in assay [2]; 1.08 in [3]; 0.742 in assay [4]; 0.298 in assay [5]; 0.436 in assay [6]. Further, the z-score in assay [7] is 1.11 (inactive); in assay [8], 0.563; in [9], -0.166; in assay [10], -0.43 (inactive).
Turning to `CCCCCCC#C[Si](O[C@H](c1ccccc1)c1cn([C@H](CO)Cc2ccccc2)nn1)(C(C)C)C(C)C`, the z-score is 1.77 in assay [1]; -0.121 in assay [2]; -0.407 in assay [3]; -0.178 in [4]; -0.542 in assay [5]; 0.338 in assay [6]. Also, the z-score is -0.94 (inactive) in [7], -0.229 in assay [8], -1.75 in [9] and 0.419 (inactive) in assay [10].
As for `COCCOC(=O)N1C(=O)[C@@]2(c3cc(C#CC4=CCCCC4)ccc31)[C@H](C(=O)N1CCc3cc(OC)c(OC)cc3C1)[C@H]1C(=O)O[C@H](c3ccccc3)[C@H](c3ccccc3)N1[C@@H]2c1ccc(OCCO)cc1`, the z-score in [1] was -0.989; in assay [2] it was 0.847; in assay [3], -1.2; in assay [4], -1.84; in assay [5], -0.691; in assay [6], -0.207. Moreover, the z-score was 1.22 (inactive) in assay [7], -0.621 in assay [8], -0.968 in assay [9] and 0.531 (inactive) in assay [10].
Turning to `CC(C)c1ccc(NN2C(C(O)C(c3ccccc3)c3ccccc3)C=CC3C(=O)N(c4ccccc4)C(=O)C32)cc1` (stereo not given), the z-score in assay [1] was -0.447; in [2], -0.306; in [3], -0.0211; in [4], -0.535; in assay [5], -0.967; in assay [6], -0.988. For the same compound, the z-score in assay [7] is -0.8 (inactive); in assay [8], -0.107; in [9], 0.798; in assay [10], -2.05 (inactive).
As for `CC(C)(C)OC(=O)CC[C@]1(C(=O)O)N=C(c2ccc(OCCCO)cc2)O[C@H]1c1ccccc1N=[N+]=[N-]`, the z-score is 0.559 in assay [1]; -0.598 in [2]; 0.331 in assay [3]; -0.128 in assay [4]; -0.24 in [5]; -2.45 in assay [6]. Also, the z-score was 0.328 (inactive) in assay [7], -0.506 in assay [8], -0.589 in assay [9] and 0.0553 (inactive) in assay [10].
On to `N#Cc1ccc(NN2C(C(O)c3c(F)cccc3Cl)C=CC3C(=O)N(c4ccccc4)C(=O)C32)cc1` (stereo not given), for which the z-score in [1] was 0.212; in assay [2] it was -0.684; in assay [3], 0.0972; in assay [4], -0.0928; in assay [5], -0.91; in [6], -1.41. Further, the z-score in assay [7] was -1.82 (inactive); in assay [8] it was -0.275; in [9] it was -0.0893; in assay [10], -0.0273 (inactive).
In the case of `CC(C)(C)OC(=O)CC[C@@]1(C(=O)NCCN2CCOCC2)N=C(c2ccc(OCCCO)cc2)O[C@@H]1c1ccccc1N=[N+]=[N-]`, the z-score in assay [1] is 1.2; in assay [2], 0.698; in [3], 1.33; in assay [4], -0.849; in [5], -0.187; in [6], 0.749. Also, the z-score was 1.66 (inactive) in [7], -0.993 in [8], -0.339 in [9] and -0.492 (inactive) in assay [10].
Turning to `COc1ccc([Si](C)(C)[C@H]2[C@H](CCO)O[C@@]3(C(=O)N(C)c4c(Br)cc(C)cc43)[C@@H]2C)cc1`, the z-score was -4.21 in [1]; -1.8 in [2]; -4.77 in assay [3]; -2.69 in [4]; -4.31 in assay [5]; -2.21 in assay [6]. Further, the z-score was 0.343 (inactive) in assay [7], -1.05 in [8], -2.29 in [9] and -6.97 (inactive) in assay [10].
For the compound `C=C(CCCC)/C(=C/C[C@@H](OC(C)=O)c1ccccc1OCCO)c1cnc2ccccc2c1`, the z-score in assay [1] is -0.865; in assay [2], 1.79; in [3], -0.749; in [4], -2.72; in assay [5], -3.31; in [6], 0.749. Also, the z-score in assay [7] is -1.17 (inactive); in assay [8], -0.691; in assay [9], 0.61; in assay [10], -1.21 (inactive).
Consider `CC(C)(C)OC(=O)CC[C@@]12N=C(c3ccc(OCCCO)cc3)O[C@@H]1c1ccccc1N(CCS(=O)(=O)c1ccccc1)C2=O`, for which the z-score in assay [1] is 2.14; in [2] it was 0.828; in assay [3], 0.116; in assay [4] it was -1.6; in assay [5], -0.72; in assay [6] it was 0.741. The z-score in [7] is 3.28 (inactive); in assay [8] it was -0.814; in [9], -1.13; in assay [10], -1.91 (inactive).
